TDP1 inh: TDP1 (human) enzyme inhibition | Q9NUW8 | recombinant TDP1, AlphaScreen DNA substrate cleavage | Potency, µM (highest dose often 130 µM), hits mostly inhibitors | 350,000 compounds, 0.28% hits; further: nearly all actives have a fitted effect of over 40% in size
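Here, a 5' biotin and 3' phosphotyrosine-FITC DNA oligonucleotide reports Tdp1 activity: intact substrate bridges AlphaScreen beads, while cleavage leaves a 3' phosphate and drops signal. All incubations at room temperature.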
PI5P4Ka inh: inhibitors of human PI5P4K alpha | AID 652105 | 330,000 compounds, 1.2% hits | PI5P4Kalpha enzyme, ADP-Glo luminescence, 60 min; hits give low values | max response, % | P48426; active means max response of -50% or lower; inconclusive means between -30% and -50%; inactive means -30% or higher; further: value at the top dose of about 77 µM
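PI5P4Kalpha ADP-Glo assay; 5 microM ATP final; 60 min RT reaction; HEPES pH 7.4/EGTA/CHAPS, 5% DMSO; controls lacking substrate or enzyme; luminescent end-point.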
PGK inhibitor: T. brucei PGK inhibition. P07378. Potency, µM (doses to about 57.5 µM), usual class: inhibitors. PGK/GAPDH coupled, Kinase-Glo luminescence, 60 min. 380,000 compounds, 0.043% hits. AID 602233; further: nearly all actives have a fitted effect of over 60% in size
Target sequence (P07378 whole entry, looked up): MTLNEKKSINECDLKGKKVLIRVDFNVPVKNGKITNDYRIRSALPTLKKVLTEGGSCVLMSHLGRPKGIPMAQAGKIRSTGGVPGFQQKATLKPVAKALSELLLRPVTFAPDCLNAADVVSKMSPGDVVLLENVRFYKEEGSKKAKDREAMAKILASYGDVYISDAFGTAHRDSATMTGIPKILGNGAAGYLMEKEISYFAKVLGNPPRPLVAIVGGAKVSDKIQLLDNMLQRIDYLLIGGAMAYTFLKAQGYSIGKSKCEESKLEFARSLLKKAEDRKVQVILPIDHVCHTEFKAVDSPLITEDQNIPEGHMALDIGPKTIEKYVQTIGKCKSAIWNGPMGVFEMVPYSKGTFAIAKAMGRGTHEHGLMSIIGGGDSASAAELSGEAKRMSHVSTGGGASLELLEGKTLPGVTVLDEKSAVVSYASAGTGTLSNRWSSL
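Luminescent ATP detection (Kinase-Glo Plus) follows a 60-minute room-temperature incubation, with wells lacking PGK as controls. Buffer: 100 mM TEA (pH 7.6), 5 mM MgCl2, 0.01% Tween-20. Coupling enzyme GAPDH (100 nM final) supplies unstable 1,3-BPG in-well.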
Tb PFK inh: T. brucei PFK enzyme inhibition | T. brucei PFK, ADP-Glo luminescence | Potency, µM (highest dose often 57.5 µM), most hits filed as inhibitors | 330,000 compounds, 0.17% hits | AID 485367 | O15648; further: nearly all actives have a fitted effect of over 60% in size
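Compounds were pin-transferred as a titration series up to 57 uM into substrate buffer (0.5 mM F6P, 0.1 mM ATP, pH 8.0), then 1.25 nM PFK was added and reactions ran 45 min before ADP-Glo detection.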
WRN inhibitor: WRN helicase (human) inhibition; WRN helicase unwinding, fluorescent forked duplex, kinetic; Q14191; Potency, µM (top dose mostly 114 µM), most hits filed as inhibitors; AID 651768; 360,000 compounds, 0.46% hits; further: nearly all actives have a fitted effect of over 55% in size
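WRN at 20 nM final preincubated with compound 15 min at room temperature; reaction started with 100 nM fluorophore/quencher forked duplex oligonucleotide and 2 mM ATP final. Unwinding followed kinetically by red fluorescence (ex 525, em 598 nm).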
FEN1 inh-1: inhibitors of human flap endonuclease 1; P39748; Recombinant FEN1 flap cleavage, fluorescence, 15 min; Potency, µM (top dose mostly 114 µM), actives largely listed as inhibitors; 390,000 compounds, 0.35% hits; AID 588795; further: nearly all actives have a fitted effect of over 65% in size
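Enzyme 10 nM, 15 min RT preincubation with compound; start with substrate 50 nM final; reads at 0 and 15 min; qHTS titration, four-parameter Hill fit.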
FEN1 inh-2: FEN1 inhibition, cherry-pick retest; FEN1 flap cleavage, TAMRA/BHQ2 fluorogenic DNA substrate; Potency, µM, hits mostly inhibitors; 880 compounds, 79% hits; shares compounds with FEN1 inh-1; AID 720498; further: nearly all actives have a fitted effect of over 60% in size
Numbers stand for hits; [ ] = dose if it differs, or a comment. An excerpt weighted towards active compounds, which were near 1.5% of everything screened. Unless noted, the call rests on the fitted dose curve; in most records, active means well fitted curve in the direction sought with a large enough effect; inconclusive means small, poorly fitted or top-dose-only effect, or another doubt; inactive means no such curve, though single readings can be large; an effect the other way counts as inactive or inconclusive.

What do the screens show for `CCCN1CNc2c(c(=O)[nH]c(=S)n2CCc2cc(C)ccc2C)C1`?
TDP1 inh: inactive; FEN1 inh-1: inactive

Results for c1ccc(-c2nc(SCC3CCCCO3)n[nH]2)cc1 (centres undefined) ?
FEN1 inh-1: inactive

What do the screens show for `O=C1Nc2ccccc2C1C(C[N+](=O)[O-])c1ccccn1` (centres undefined)?
PI5P4Ka inh: inactive; Tb PFK inh: inactive; WRN inhibitor: inactive[11.6 µM]; FEN1 inh-1: inconclusive; FEN1 inh-2: 9.5

Results for C/C(=N/NC(=O)c1ccco1)c1cccc(NC(=O)c2ccc(C)s2)c1 ?
TDP1 inh: inactive; PI5P4Ka inh: inactive; PGK inhibitor: inactive; Tb PFK inh: inactive; WRN inhibitor: inactive[11.6 µM]; FEN1 inh-1: inactive; FEN1 inh-2: inconclusive

How did COc1ccc(Nc2c3ccccc3nc3ccccc23)cc1 do in these assays?
TDP1 inh: inactive; PI5P4Ka inh: inactive; PGK inhibitor: inactive; Tb PFK inh: inactive; WRN inhibitor: inconclusive; FEN1 inh-1: inconclusive; FEN1 inh-2: 30.1

How did COc1ccc(COCC(O)CN2CCC(CN3C(=O)c4cccc5cccc(c45)C3=O)CC2)cc1OC (centres undefined) do in these assays?
TDP1 inh: inactive; PI5P4Ka inh: inactive; PGK inhibitor: inactive; Tb PFK inh: inactive; WRN inhibitor: inactive; FEN1 inh-1: inconclusive; FEN1 inh-2: inconclusive

What do the screens show for `CCC(=O)OC1(C)C(=O)C=C2C=C(/C=C/COC)OC=C2C1=O` (centres undefined)?
TDP1 inh: inactive

What do the screens show for `CCCN1CNc2c(c(=O)[nH]c(=S)n2CCc2ccc(Cl)cc2Cl)C1`?
TDP1 inh: inactive; FEN1 inh-1: inactive

What do the screens show for `O=C(O)C1CC[C@@](C(=O)O)(c2ccccc2)c2ccccc21` (some centres undefined)?
TDP1 inh: inactive

What do the screens show for `Cc1ccsc1CNc1ncnc2ccc(-c3ccc4c(c3)OCO4)cc12`?
TDP1 inh: inactive

How did CC(=O)Nc1ccc(C(=O)N/N=C/c2ccccc2OCc2ccccc2)cc1 do in these assays?
TDP1 inh: inactive; PI5P4Ka inh: inactive; PGK inhibitor: inactive; Tb PFK inh: inactive; WRN inhibitor: inactive; FEN1 inh-1: inactive

What do the screens show for `O=C(/C=C/c1cccc(F)c1)OCC(=O)N1CCCC1`?
TDP1 inh: inactive; PI5P4Ka inh: inactive; PGK inhibitor: inactive; Tb PFK inh: inactive; WRN inhibitor: inactive; FEN1 inh-1: inactive

What do the screens show for `COc1cc2c(oc(=O)c3cc(C)cc(OC)c32)c2c(C3OC(C)C(O)C(C)(O)C3O)ccc(O)c12` (centres undefined)?
PI5P4Ka inh: inactive; PGK inhibitor: inactive; WRN inhibitor: inconclusive; FEN1 inh-1: 3.5µM; FEN1 inh-2: 0.85

What do the screens show for `O=C(Cc1ccccc1)NC(c1ccco1)c1cc(Cl)c2cccnc2c1O` (centres undefined)?
FEN1 inh-2: 30

What do the screens show for `Cc1cc(C)cc(OCC(O)CN2CCC(CN3C(=O)c4cccc5cccc(c45)C3=O)CC2)c1` (centres undefined)?
TDP1 inh: inactive; PI5P4Ka inh: inactive; PGK inhibitor: inactive; Tb PFK inh: inactive; WRN inhibitor: inactive; FEN1 inh-1: inconclusive; FEN1 inh-2: inconclusive

Results for Cc1ccn2c(-c3n[nH]c(=S)n3Cc3ccccc3)c(C)nc2c1 ?
TDP1 inh: inactive; PI5P4Ka inh: inactive; PGK inhibitor: inactive; Tb PFK inh: inactive; WRN inhibitor: inactive; FEN1 inh-1: inactive

Results for c1c[nH]c(CNc2ncnc3ccc(-c4ccc5c(c4)OCO5)cc23)n1 ?
TDP1 inh: inactive

How did CC(C)NC(=O)C1CCN(C2CCN(Cc3nc4ccccc4s3)CC2)CC1 do in these assays?
TDP1 inh: inactive; PI5P4Ka inh: inactive; PGK inhibitor: inactive; Tb PFK inh: inactive; WRN inhibitor: inactive; FEN1 inh-1: inactive

What do the screens show for `CC(C)(C)n1ncc2c(=O)n(Cc3ccc(F)c(C(F)(F)F)c3)cnc21`?
FEN1 inh-1: inactive

Screening data deposited in PubChem BioAssay by National Center for Advancing Translational Sciences (NCATS).
